The values below come from PubChem BioAssay.

Chain of Follistatin (Homo sapiens) (P19883 whole entry, looked up): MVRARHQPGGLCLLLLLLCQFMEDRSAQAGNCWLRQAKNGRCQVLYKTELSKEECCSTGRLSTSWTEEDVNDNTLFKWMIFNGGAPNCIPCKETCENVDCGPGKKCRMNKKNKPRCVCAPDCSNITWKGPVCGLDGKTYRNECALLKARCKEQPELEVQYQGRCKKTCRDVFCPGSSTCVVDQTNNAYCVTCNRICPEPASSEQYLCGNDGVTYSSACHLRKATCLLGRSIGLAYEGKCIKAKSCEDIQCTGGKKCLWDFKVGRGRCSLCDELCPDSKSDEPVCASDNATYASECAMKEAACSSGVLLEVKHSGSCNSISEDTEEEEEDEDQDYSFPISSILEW

One assay deals with Fibrinogen (Alexa647-labelled). Put plainly: fibrinogen binders on compound microarrays, profiling panel, artefact control for SMM control-protein annotation, biochemical, small-molecule microarray, 635/667 nm fluorescence (AID 1131).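 Note: z-score merges 667 nm fluorescence with per-spot signal-to-noise over triplicate slides.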 The settings on record: fibrinogen-A647 binding fluorescence, higher = more signal.
On to `C=CCN1C(=O)[C@]2(Cc3ccccc31)N=C(c1ccc(OCCCO)cc1)O[C@@H]2c1ccccc1`, for which the composite z-score worked out at 0.585.

In the case of `CCCCC(=O)N(Cc1ccccc1F)[C@@H]1CC(C(=O)NCCO)=C[C@H](Oc2c(I)cc(CO)cc2OC)[C@H]1O`, the composite z-score came out at 0.96. Take `Cc1c(NC(=O)/C(C#N)=C/C=C/c2ccccc2)c(=O)n(-c2ccccc2)n1C`: the composite z-score was 0.68.

For `CC(C)(C)OC(=O)CC[C@]1(C(=O)NCC(O)CO)N=C(c2ccc(OCCCO)cc2)O[C@H]1c1ccccc1CN=[N+]=[N-]` (some centres undefined), the composite z-score was found to be 1.03. As for `CCCC[C@@H]1C[C@H]1[C@@H](NC(=O)c1ccco1)c1ccccc1`, the composite z-score is -1.82.

Take `NC(=O)NCC#Cc1ccc2c(c1)[C@]1(C(=O)N2)[C@H](c2ccccc2OCCO)N2[C@H](c3ccccc3)[C@H](c3ccccc3)OC(=O)[C@H]2[C@@H]1C(=O)N1CCCCCCC1`: the composite z-score is 0.505. The same measure, in the same setting: then `C=C(COC)C(=O)CC[C@H](OC(=O)c1cccnc1)c1ccccc1OCCO`, with 0.756.

As to `C=C(C(=O)CC[C@@H](OC(=O)c1cccnc1)c1ccc(CO)o1)C(C)C`, the composite z-score came to 0.82. `O=C1O[C@H](c2ccccc2)[C@H](c2ccccc2)N2[C@H]1[C@@H](C(=O)Nc1nc3ccccc3s1)[C@]1(C(=O)Nc3ccc(C#CC4=CCCCC4)cc31)[C@H]2c1ccc(OCCO)cc1` registered a composite z-score of 0.831. Still for that read-out and setting: then `COCCOC(=O)N1C(=O)[C@@]2(c3cc(C#Cc4ccc(OC)cc4)ccc31)[C@H](C(N)=O)[C@H]1C(=O)O[C@H](c3ccccc3)[C@H](c3ccccc3)N1[C@@H]2c1ccc(O)cc1`, with -1.48; and `CN1C(=O)C2C(C1=O)C1C=C(c3ccc(CO)cc3)C2C(C2CC2)N1Cc1sc2ccccc2c1Cl` (centres undefined), with 0.982. Consider `CC1CC/C=C\[C@H]2OC34C=CCN(Cn5nnc6ccccc65)C(=O)[C@H]3N(CCCO)C(=O)[C@@H]4C2C(=O)O1` (some centres undefined), for which the composite z-score is -1.15.

In turn, `O=P(NCC1(CC2(c3ccccc3)CO2)CC1)(c1ccccc1)c1ccccc1` (centres undefined) showed a composite z-score of -1.05. Compound `CCOC(=O)C1=CC[C@@H](c2ccccc2)N(S(=O)(=O)c2ccc(C)cc2)[C@H]1c1ccc(C#N)cc1` yielded a composite z-score of 0.931.

`COc1cc(NN2C(C(O)c3ccccc3)C=CC3C(=O)N(c4ccccc4)C(=O)C32)cc(OC)c1OC` (centres undefined): the composite z-score was found to be 0.967. As to `Cn1c2c(c3ccccc31)C(=O)C1NC2C=CC1(C)C(=O)OCc1ccccc1` (centres undefined), the composite z-score was 0.351. Consider `Cc1ccc(S[C@]2(C(=O)NCCN3CCOCC3)CC(=O)N(C3CCCCC3)[C@@H]2c2ccc(CO)cc2)cc1`, for which the composite z-score is 0.611. The same measure, in the same setting: then `COCCOC(=O)N1C(=O)[C@@]2(c3cc(C#CC4=CCCCC4)ccc31)[C@H](c1ccc(OCCO)cc1)N1[C@H](c3ccccc3)[C@H](c3ccccc3)OC(=O)[C@H]1[C@@H]2C(=O)Nc1nc2ccccc2s1`, with 0.929.

Another assay addresses Follistatin (Homo sapiens) (UniProt P19883). The assay can be described thus: follistatin binders on small-molecule microarrays, primary screen, biochemical, small-molecule microarray, 635/667 nm fluorescence (AID 1132). The settings on record: FST binding, 635 nm fluorescence, higher = more signal.
For `C[N+](C)(C)CCCCNC(=O)[C@H]1C[C@H]2C(=O)N3CCC[C@H]3C(=O)N2[C@H]1c1ccc(O)cc1`, the composite z-score was 1.46. Regarding `O=S(=O)(NCCCO)c1ccc(Br)cc1`, the composite z-score came to 1.17. As to `Cc1ccc(S(=O)(=O)N2CC(C(=O)O)=CCC2c2ccccc2)cc1` (centres undefined), the composite z-score is -1.22. On the same count and under the same terms, then `C=CCOC(=O)[C@H]1[C@@H]2C(=O)O[C@@H](c3ccccc3)[C@@H](c3ccccc3)N2[C@@H](c2ccc(OCCOC(=O)[C@@H]3C[C@@H]4C(=O)NCC(=O)N4[C@@H]3c3ccc(O)cc3)cc2)[C@]12C(=O)Nc1ccc(I)cc12`, with 1.41. As for `CC(=O)NCCCC[C@@H]1NC(=O)[C@@H]2C[C@H](C(=O)NCCCCCC[N+](C)(C)C)[C@H](c3cccc(OCCO)c3)N2C1=O`, the composite z-score was 1.39. `C/C=C/[C@H](CCn1cc([C@H](O)c2ccccc2)nn1)[Si](C)(C)c1ccc(OC)cc1` returned a composite z-score of -0.735. The same measure, in the same setting: the figure for `CCCNC(=O)[C@@]1(C)c2ccccc2C(=O)N(Cc2cc(C(F)(F)F)cc(C(F)(F)F)c2)[C@H]1c1ccc(CO)cc1` is 0.127. In turn, `C=C(CCCC)/C(=C/C[C@H](OC(C)=O)c1ccc(CO)o1)c1cc(C(=O)OC)ccc1OC` yielded a composite z-score of 1.29. Still for that read-out and setting: then `C=CCCN(CC#C[C@H]1Oc2ccccc2S(=O)(=O)N2CCC[C@@H]12)S(=O)(=O)c1ccc(C)cc1`, with 0.546; and `CN1C(=O)C2C=CC(C(O)C(c3ccccc3)c3ccccc3)N(Nc3ccccc3)C2C1=O` (centres undefined), with 1.36. On to `O=C1OCCC/C=C\[C@H]2OC34C=CCN(CCN5CCOCC5)C(=O)[C@H]3N(CCO)C(=O)[C@@H]4C12` (some centres undefined), for which the composite z-score was -0.981. Consider `COCCOC(=O)N1C(=O)[C@@]2(c3cc(C#CC4(O)CCCCCC4)ccc31)[C@H](c1ccc(O)cc1)N1[C@H](c3ccccc3)[C@H](c3ccccc3)OC(=O)[C@H]1[C@@H]2C(=O)N1CCc2cc(OC)c(OC)cc2C1`, for which the composite z-score was -0.792.

`COCCn1c(C(=O)N2CCCC2)cc2c1C[C@H]1CN(C(=O)c3ccccc3)[C@@](Cc3ccc(OC)cc3)(C(=O)OC)[C@@H]21` had a composite z-score of 0.417.

`Cc1cc(C)c(C(O)C2C=CC3C(=O)NC(=O)C3N2Nc2ccccn2)c(C)c1` (centres undefined) displayed a composite z-score of 1.11. In turn, `CC(c1ccccc1)C(O)C1C=CC2C(=O)N(Cc3ccccc3)C(=O)C2N1n1cnnc1` (centres undefined) yielded a composite z-score of 0.374. Turning to `O=C(NCC(O)CO)[C@@]1(Cc2ccccc2)N=C(c2ccc(OCCCO)cc2)O[C@H]1c1ccccc1` (some centres undefined), the composite z-score amounted to 1.29. For the compound `CC(c1ccccc1)C(O)C1C=CC2C(=O)N(c3ccccc3)C(=O)C2N1Nc1ccccc1F` (centres undefined), the composite z-score was determined as 0.473.

For the compound `C=CC[C@@]1(C(=O)NCc2ccccc2)N=C(c2ccc(OCCCO)cc2)O[C@@H]1c1ccccc1CN=[N+]=[N-]`, the composite z-score amounted to 1.29.

Regarding `C=CCN1C(=O)[C@]2(Cc3ccccc31)N=C(c1ccc(OCCCO)cc1)O[C@@H]2c1ccccc1`, the composite z-score is 1.36. Turning to `CCCCC(=O)N(Cc1ccccc1F)[C@@H]1CC(C(=O)NCCO)=C[C@H](Oc2c(I)cc(CO)cc2OC)[C@H]1O`, the composite z-score came out at 1.51.

`Cc1c(NC(=O)/C(C#N)=C/C=C/c2ccccc2)c(=O)n(-c2ccccc2)n1C`: the composite z-score worked out at 0.58. For `CC(C)(C)OC(=O)CC[C@]1(C(=O)NCC(O)CO)N=C(c2ccc(OCCCO)cc2)O[C@H]1c1ccccc1CN=[N+]=[N-]` (some centres undefined), the composite z-score amounted to 0.662. Take `CCCC[C@@H]1C[C@H]1[C@@H](NC(=O)c1ccco1)c1ccccc1`: the composite z-score is -1.64. The compound `NC(=O)NCC#Cc1ccc2c(c1)[C@]1(C(=O)N2)[C@H](c2ccccc2OCCO)N2[C@H](c3ccccc3)[C@H](c3ccccc3)OC(=O)[C@H]2[C@@H]1C(=O)N1CCCCCCC1` registered a composite z-score of 1.37.

In the case of `C=C(COC)C(=O)CC[C@H](OC(=O)c1cccnc1)c1ccccc1OCCO`, the composite z-score is 1.36. `C=C(C(=O)CC[C@@H](OC(=O)c1cccnc1)c1ccc(CO)o1)C(C)C`: the composite z-score turned out to be 1.26.

`O=C1O[C@H](c2ccccc2)[C@H](c2ccccc2)N2[C@H]1[C@@H](C(=O)Nc1nc3ccccc3s1)[C@]1(C(=O)Nc3ccc(C#CC4=CCCCC4)cc31)[C@H]2c1ccc(OCCO)cc1` yielded a composite z-score of 1.12. `COCCOC(=O)N1C(=O)[C@@]2(c3cc(C#Cc4ccc(OC)cc4)ccc31)[C@H](C(N)=O)[C@H]1C(=O)O[C@H](c3ccccc3)[C@H](c3ccccc3)N1[C@@H]2c1ccc(O)cc1` had a composite z-score of -0.694. `CN1C(=O)C2C(C1=O)C1C=C(c3ccc(CO)cc3)C2C(C2CC2)N1Cc1sc2ccccc2c1Cl` (centres undefined) came in with a composite z-score of 0.968. Regarding `CC1CC/C=C\[C@H]2OC34C=CCN(Cn5nnc6ccccc65)C(=O)[C@H]3N(CCCO)C(=O)[C@@H]4C2C(=O)O1` (some centres undefined), the composite z-score was -0.693. Compound `O=P(NCC1(CC2(c3ccccc3)CO2)CC1)(c1ccccc1)c1ccccc1` (centres undefined) showed a composite z-score of -1.23.

`CCOC(=O)C1=CC[C@@H](c2ccccc2)N(S(=O)(=O)c2ccc(C)cc2)[C@H]1c1ccc(C#N)cc1` registered a composite z-score of -0.0375.

`COc1cc(NN2C(C(O)c3ccccc3)C=CC3C(=O)N(c4ccccc4)C(=O)C32)cc(OC)c1OC` (centres undefined): the composite z-score worked out at 0.952. The compound `Cn1c2c(c3ccccc31)C(=O)C1NC2C=CC1(C)C(=O)OCc1ccccc1` (centres undefined) showed a composite z-score of -2.07.

For the compound `Cc1ccc(S[C@]2(C(=O)NCCN3CCOCC3)CC(=O)N(C3CCCCC3)[C@@H]2c2ccc(CO)cc2)cc1`, the composite z-score turned out to be 0.102. Take `COCCOC(=O)N1C(=O)[C@@]2(c3cc(C#CC4=CCCCC4)ccc31)[C@H](c1ccc(OCCO)cc1)N1[C@H](c3ccccc3)[C@H](c3ccccc3)OC(=O)[C@H]1[C@@H]2C(=O)Nc1nc2ccccc2s1`: the composite z-score worked out at 1.19.
